BoNT F protease: inhibitors of Botulinum neurotoxin F light chain protease; Multiplex microsphere protease cleavage assay, flow cytometry; inhibition, % at 10 µM; 360,000 tested, 0.22% active; in the data active = inhibition above about 35%, passing the limit was not always enough; inconclusive = no clear call, values can overlap the other calls; note: plate controls were buffer without enzyme for full effect and enzyme alone for no effect
Anthrax LF inh2: inhibitors of Bacillus anthracis lethal factor protease; 360,000 tested, 0.12% active; inhibition, % at 10 µM; multiplex microsphere protease cleavage assay, LF; AID 588501; note: plate controls were buffer without enzyme for full effect and enzyme alone for no effect
Target sequence (P15917 whole entry, looked up): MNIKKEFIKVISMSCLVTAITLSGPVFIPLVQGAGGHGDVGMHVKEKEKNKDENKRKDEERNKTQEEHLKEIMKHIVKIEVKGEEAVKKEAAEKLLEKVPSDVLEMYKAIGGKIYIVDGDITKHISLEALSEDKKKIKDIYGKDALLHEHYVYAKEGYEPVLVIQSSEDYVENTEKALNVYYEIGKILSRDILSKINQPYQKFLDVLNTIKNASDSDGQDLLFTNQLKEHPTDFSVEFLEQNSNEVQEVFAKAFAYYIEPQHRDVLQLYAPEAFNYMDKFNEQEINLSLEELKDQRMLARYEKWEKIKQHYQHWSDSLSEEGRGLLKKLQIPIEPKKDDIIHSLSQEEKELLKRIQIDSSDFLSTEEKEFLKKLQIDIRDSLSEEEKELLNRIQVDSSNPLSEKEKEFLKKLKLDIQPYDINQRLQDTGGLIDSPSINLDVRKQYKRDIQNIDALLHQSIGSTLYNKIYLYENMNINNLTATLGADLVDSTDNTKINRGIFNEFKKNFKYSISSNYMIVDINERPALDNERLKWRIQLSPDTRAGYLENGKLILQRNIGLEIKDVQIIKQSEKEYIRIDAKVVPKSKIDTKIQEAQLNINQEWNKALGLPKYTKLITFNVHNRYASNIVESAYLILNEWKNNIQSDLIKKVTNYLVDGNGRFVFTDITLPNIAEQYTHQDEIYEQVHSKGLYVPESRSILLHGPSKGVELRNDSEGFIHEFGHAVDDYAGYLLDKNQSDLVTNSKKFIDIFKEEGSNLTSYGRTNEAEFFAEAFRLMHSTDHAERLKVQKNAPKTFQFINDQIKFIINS
Bead autofluor: flagged as autofluorescent in microsphere protease counterscreen | 360,000 tested, 3.1% active | fluorescence intensity (test concentration not listed) | compound autofluorescence counterscreen, microsphere flow cytometry; hits give high values; in the data active = fluorescence intensity above about 16000; inconclusive = no clear call, values can overlap the other calls
PriA SSB inh: blocks PriA binding to SSB C-terminal tail; AlphaScreen SSBct-PriA binding, biotinylated peptide; inhibition, % at 33 µM; 430,000 tested, 0.6% active; AID 1272365; in the data active = inhibition mostly above about 37%, no sharp cut-off; inactive = mostly below about 20%;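 note: plate controls were negative control peptide for no effect and reference peptide for full effect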
BoNT A protease: BoNT A light chain protease inhibition | multiplex microsphere protease substrate cleavage, flow cytometry | inhibition, % at 10 µM | 360,000 tested, 0.17% active | AID 588499; note: plate controls were buffer without enzyme for full effect and enzyme alone for no effect
* hit, by the source's call; u = inconclusive; x = not tested or not shown; ! = not confirmed by another sample. An excerpt weighted towards active compounds, which were near 3.1% of everything screened. Cut-off read from the data, not from the text of the source, unless noted: active = inhibition above about 30%; inconclusive = no clear call, values can overlap the other calls; inactive = below that.

SMILES	BoNT F protease	Anthrax LF inh2	Bead autofluor	PriA SSB inh	BoNT A protease
CC(=O)NC(=O)NC1CSCC1OC(C)=O (configuration not stated)	-4	-2	23409*	5	u
O=C(c1cccc(Cl)c1)N1CCN(Cc2nc(-c3ccc(F)cc3)cs2)CC1	x	x	x	-8	x
CCC(C)[C@H](NC(=O)NCc1cccs1)C(=O)OC (some centres not stated)	3	3	6906	-3	0
C=CCn1c(N)c(C(=O)Nc2ccccc2OC)sc1=S	-1	-7	11352	-3	-1
ONC(=Nc1ccccc1)c1ccc(Cl)cc1	4	-1	21077*	-3	2
CC(=O)c1ccc(NC(=O)c2ccn[nH]2)cc1	-3	0	22226*	-2	-1
CCOC(=O)COc1ccccc1-c1ccno1	-8	-3	21115*	-6	u
O=C(NCC(c1cccnc1)N1CCN(c2ccccc2F)CC1)C(=O)Nc1cccc([N+](=O)[O-])c1 (configuration not stated)	x	x	x	-3	x
O=C(NCc1ccc(C(O)c2ccsc2)s1)NC1CCCC1 (configuration not stated)	x	x	x	-14	x
N=c1ncn(CC(O)CN2CCOCC2)c2nc(N3CCOCC3)[nH]c12 (configuration not stated)	1	-6	22533*	-3	0
CN1CCN(C(=O)CCCc2ccccc2)C2(CCCC2)C1	x	x	x	9	x
Cc1nnc(SCC(=O)Nc2cc(C(N)=O)cc(C(N)=O)c2)n1-c1ccccc1	0	1	2922	-11	-2
Cn1c(SCC(=O)NCc2ccccc2)nnc1-c1ccc(NC(=O)CCc2ccccc2)cc1	-16	-4	2922	-8	-1
Cc1cc(C)c(C)c(S(=O)(=O)N2CCC(n3ccnn3)CC2)c1C	x	x	x	-4	x
O=C(CCc1ccc(Cl)c(C(F)(F)F)c1)NC[C@H]1CCCN1c1nccs1	x	x	x	-9	x
CN(C)S(=O)(=O)N1CC(c2nc(-c3ccsc3)no2)C1	x	x	x	9	x
CO[C@@H](CNS(=O)(=O)c1ccccc1F)c1ccc(C)s1	x	x	x	-8	x
O=c1c2ccccc2nnn1CSc1nnc(COc2ccc(Cl)cc2)n1Cc1ccco1	-4	-4	22380*	-10	u
CCOC(=O)NC(CC(=O)O)c1ccc(OC)c(OC)c1 (configuration not stated)	-1	0	16400*	-4	0
COc1ccc(/C=N/Nc2nnc(-c3ncc[nH]3)c3ccccc23)cc1	1	1	21400*	x	-1
CCOC(=O)CSc1nc2cc(C(=O)NCc3ccco3)ccc2c(=O)n1C1CCCCC1	0	-1	16581*	-8	0
CCOC(=O)Nc1cccc(Cl)c1C	-1	1	4245	-22	0
CSc1ccccc1-n1nnnc1SCc1ccccc1	-7	-5	23954*	-49	u
Cc1noc(-c2ccc(N3CCC[C@H](C(=O)N4CCc5ccccc54)C3)nc2)n1	x	x	x	-9	x
Cc1ccc(C(C(=O)NC2CCCC2)N(C(=O)c2csnn2)c2ccccc2)o1 (configuration not stated)	15	-10	3859	-15	-2
SMILES	BoNT F protease	Anthrax LF inh2	Bead autofluor	PriA SSB inh	BoNT A protease
CCCN1CCCc2cc(CCNC(=O)C(C)(C)C)ccc21	x	x	x	51*	x
CC1CCCCN1c1ccc(N2CCNCC2)nn1 (configuration not stated)	x	x	x	4	x
CCCCC1CCC(C(=O)Nc2c(C)nc3sccn3c2=O)CC1 (configuration not stated)	x	x	x	-16	x
O=C(CN1CCCCC1)Nc1cccc(Cl)c1	0	0	4052	-15	0
CCc1ccc(/C=N/NC(=O)Cc2ccc(OC)c(OC)c2)s1	-9	2	6352	x	-1
Cc1ccc(C2CC(=O)Nc3c2ccc2ccccc32)cc1[N+](=O)[O-] (configuration not stated)	-7	0	2251	42*	0
CCOC(=O)C1CCN(C(=O)C(=O)c2cn(CC(=O)N3CCCCCC3)c3ccccc23)CC1	17	31*	8139	7	44*
O=C(CSc1nnc2ccc3ccccc3n12)N1CCC(c2noc3ccc(F)cc23)CC1	x	x	x	-24	x
CCOc1cc(CNn2nnnc2N)ccc1OCC(=O)NC(C)(C)C	-4	0	16985*	-5	-2
COc1ccc(O)c(-c2cc(-c3ccccc3Cl)[nH]n2)c1	-12	6	3698	6	-3
CCCN1CCCc2cc(CCNC(=O)COc3ccccc3F)ccc21	x	x	x	83*	x
Cn1nnnc1SCC(=O)Nc1cccc(S(=O)(=O)N2CCCC2)c1	-4	4	4595	-16	0
Cc1ccnc(-n2c(C)nc3ccccc3c2=O)c1	0	-6	9907	5	0
c1ccc(Nc2cccc(Nc3ccccc3)n2)cc1	-24	-8	3520	72*	-2
COc1ccc(-c2cnn3c(N)c(S(=O)(=O)c4ccccc4)cnc23)cc1	-2	-3	20604*	4	-1
CC(=O)Oc1ccc(NC(=O)C2CCCCC2)c(C(=O)O)c1	4	-3	20737*	-13	5
COc1ccc(C(=O)c2c(N)sc3c2CCN(C)C3)cc1	-51	-7	4611	-5	34*
Clc1ccc2nc(CN3CCCc4ccccc43)cn2c1	-66	-29	4931	43*	4
COc1ccc(NC(C#N)c2ccccc2OCc2ccccc2)cc1 (configuration not stated)	-4	-2	2088	-10	-1
NC(=O)Cn1cc(/C=N\NS(=O)(=O)c2ccc(Cl)cc2)c2ccccc21	-9	-1	4503	x	-1
CC(C(=O)NCC1CCCO1)N(C(=O)c1snc(C(N)=O)c1N)c1ccccc1 (configuration not stated)	1	-1	23246*	-18	0
O=C(NN=Cc1ccccn1)c1ccc([N+](=O)[O-])cc1Cl	x	x	x	-3	x
NC(=NOC(=O)c1ccccc1)C(Cc1ccccc1)C(=O)NOC(=O)c1ccccc1 (configuration not stated)	x	x	x	-5	x
CC1(C(=O)NC2CCCCCC2)CCC(=O)N1Cc1ccc2c(c1)OCO2 (configuration not stated)	-4	-6	16292*	-13	0
O=[N+]([O-])/C=C/c1cn(Cc2ccc(F)cc2)c2ccccc12	27	31*	6767	20	38*
SMILES	BoNT F protease	Anthrax LF inh2	Bead autofluor	PriA SSB inh	BoNT A protease
Cc1cc(C)n(C(=O)c2sccc2S(=O)(=O)N(C)c2ccc(Cl)cc2)n1	x	x	x	-6	x
COC(=O)c1ccc(N2CCC(c3cc(-c4ccc(OC)cc4)n[nH]3)CC2)c([N+](=O)[O-])c1	-6	-5	23463*	9	-2
O=C(N/C(=C\c1ccc(Br)cc1)C(=O)N1CCOCC1)c1ccccc1Cl	-9	0	5612	14	2
Cc1nc2nc(-c3ccc(Cl)cc3)[nH]n2c(=O)c1Cc1ccccc1	6	4	2407	-5	0
Cc1cc(C)n(C(C)CNC(=O)c2ccccc2Cl)n1 (configuration not stated)	x	x	x	-1	x
Cc1cc(C)c2nc(-n3nc(C)cc3NC(=O)c3ccc4ccccc4c3)sc2c1	x	x	x	-12	x
O=C(NCc1cccnc1)C(C(=O)c1ccc(F)cc1)n1ccccc1=O (configuration not stated)	1	0	22039*	-13	u
Cc1cccc2sc(N(CCCN(C)C)C(=O)c3sc4ccccc4c3Cl)nc12	-11	-6	9554	40*!	-2
O=C(COC(=O)CNC(=O)C12CC3CC(CC(C3)C1)C2)Nc1ccccc1	11	-16	19773*	-28	u
COc1cccc2cc(-c3nnc(SCC(=O)Nc4cc(C(F)(F)F)ccc4Cl)n3N)oc12	-3	3	23578*	-6	-2
Cc1cccc(Nc2nc(NC(C)C)nc(Oc3ccc(=O)n(C)n3)n2)c1	-4	-2	23566*	0	-2
Cc1cc(-c2cccs2)nn1CCNC(=O)c1ccccc1SC(F)F	x	x	x	0	x
CCOc1ccc(C2C(C#N)=C(N)Oc3cc(C)n(CCN(C)C)c(=O)c32)cc1OCC (configuration not stated)	0	-2	16485*	-9	0
COC(=O)c1ccc2c(c1)NC(=O)C(N1CCCC1)S2 (configuration not stated)	3	3	19419*	11	2
